Only some compounds are listed: those with a hit (about 0.75% of all), similar ones and a draw of the others.
PKM2 act: increases activity of human pyruvate kinase M2; P14618; purified PKM2, Kinase-Glo ATP luminescence, activation; response scale: 0% is enzyme alone, no compound; Potency, µM (doses to about 57.5 µM), inactives show at the highest dose activation, most hits filed as activators; 0.34% of 260,000 active; further: potency means the concentration at half of the fitted maximal effect; on the % scale 0 is the no-effect control and ±100 the full control effect; nearly all actives have a fitted effect of over 55% in size
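Purified hPK-M2 (>95%) run at intermediate activity with 0.1 mM ADP and 0.5 mM PEP in 50 mM imidazole pH 7.2, KCl, MgCl2; 1 h room temperature. ATP formed read by Kinase-Glo luminescence; normalized to uninhibited and no-enzyme controls.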
TCR act: activators of T cell receptors | primary human leukocytes, anti-CD3, IL-2 HTRF, 48 h | AID 504894 | Potency, µM (titrated, usually from 9.22 µM), for inactives: at the highest dose activation of IL-2 secretion, hits mostly activators | 330,000 tested, under 10 active; further: % of control where 0% means no effect
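IL-2 release read by HTRF sandwich (Eu cryptate donor, d2 acceptor, 665 nm emission) after 48 hr exposure of primary human leukocytes to compound together with anti-CD3 beads in the absence of co-stimulatory signals.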
uPA generation: cell surface uPA generation inhibition | cell surface uPA generation assay, qHTS | Potency, µM (highest dose often 38.3 µM), for the others: top-dose activity change, negative = inhibition, most hits filed as inhibitors | 0.31% of 330,000 active; active means well fitted inhibition curve with a large enough effect; inconclusive means small, poorly fitted or top-dose-only effect; inactive means no such curve, though single readings can be large or run the other way; tested in mouse RAW 264.7 cells; further: potency means the concentration at half of the fitted maximal effect; on the % scale 0 is the no-effect control and ±100 the full control effect; nearly all actives have a fitted effect of over 55% in size
TSHR antag: antagonists of human thyroid stimulating hormone receptor. 0.2% of 330,000 active. TSHR-expressing cells, TSH-stimulated cAMP HTRF, 2 h; hits give low values. AID 504810. P16473. activity change, negative = inhibition, % at 11.5 µM;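 active means activity change below a set negative limit, meaning inhibition stronger than a set level, cut at about -70% in these data; inconclusive means activity change between two set negative limits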; further: on the % scale 0 is the no-effect control and ±100 the full control effect
Target sequence (P16473 whole entry, looked up): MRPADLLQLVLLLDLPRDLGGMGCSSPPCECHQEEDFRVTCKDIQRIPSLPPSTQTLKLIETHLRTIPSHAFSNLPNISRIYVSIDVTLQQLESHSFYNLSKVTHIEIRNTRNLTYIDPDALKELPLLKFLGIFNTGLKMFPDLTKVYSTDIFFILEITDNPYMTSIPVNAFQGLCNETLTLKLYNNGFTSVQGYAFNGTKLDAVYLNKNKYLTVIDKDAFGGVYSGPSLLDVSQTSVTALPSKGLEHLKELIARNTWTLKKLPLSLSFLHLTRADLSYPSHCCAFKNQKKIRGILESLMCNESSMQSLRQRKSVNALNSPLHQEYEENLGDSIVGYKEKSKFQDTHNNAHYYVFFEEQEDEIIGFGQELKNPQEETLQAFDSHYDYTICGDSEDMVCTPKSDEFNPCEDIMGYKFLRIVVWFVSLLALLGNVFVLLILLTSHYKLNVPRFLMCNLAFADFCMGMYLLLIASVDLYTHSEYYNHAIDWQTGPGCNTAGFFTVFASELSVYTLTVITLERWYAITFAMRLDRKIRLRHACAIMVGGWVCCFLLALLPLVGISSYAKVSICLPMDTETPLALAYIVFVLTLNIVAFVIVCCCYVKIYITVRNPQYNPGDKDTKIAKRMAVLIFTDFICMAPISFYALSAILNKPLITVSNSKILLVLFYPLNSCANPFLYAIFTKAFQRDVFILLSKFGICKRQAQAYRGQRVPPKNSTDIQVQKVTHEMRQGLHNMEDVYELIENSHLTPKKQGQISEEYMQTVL
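Freshly harvested TSHR cells receive pin-tooled compound, then EC80 TSH at 4nM final. After 2 hours at 37 deg C, antibody in lysis buffer and cAMP-d2 are added; 30 minutes at ambient temperature precede the HTRF read.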
Numbers without * were called inactive; ? = inconclusive; . = not tested or not shown; [ ] = dose if it differs, or a comment. Unless noted, the call rests on the fitted dose curve; in most records, active means well fitted curve in the direction sought with a large enough effect; inconclusive means small, poorly fitted or top-dose-only effect, or another doubt; inactive means no such curve, though single readings can be large; an effect the other way counts as inactive or inconclusive.

SMILES	PKM2 act	TCR act	uPA generation	TSHR antag
COc1ccccc1N1CCN(C(=O)c2ccc3c(=O)n(Cc4ccco4)c(=S)[nH]c3c2)CC1	1.12µM*	-1.4%	-4.2%	-12.6
COC(=O)c1ccccc1S(=O)(=O)N1CCc2nc(-c3ccccc3)c3c(c2C1)CO[C@@H](C)C3	-6.3%[11.5 µM]	.	.	.
O=c1[nH]c(/C=C/c2ccccc2OC(F)F)nc2c1cnn2-c1ccccc1	0.1%	1.0%[46.1 µM]	-1.7%	-4.6
COc1ccccc1N1CCN(c2cc(=O)n(Cc3ccc(F)cc3)c(=O)[nH]2)CC1	0.4%	5.6%[46.1 µM]	2.82µM*	4.5
N#CC1=C(N)Oc2c(ccc3cccnc23)C1c1ccccc1 (stereo not drawn)	8.3%	2.5%	1.26µM*	-10.1
Cc1ccc(S(=O)(=O)/N=C2/NC(=O)/C(=C/c3ccc(Br)o3)S2)cc1	5.4%	-7.8%[46.1 µM]	-0.6%	-25.2
CC(C)C(NC(=O)c1c(F)cccc1F)C(=O)N1CCN(S(=O)(=O)/C=C/c2ccccc2)CC1 (stereo not drawn)	.	-1.9%	-12.8%	8.8
COc1cccc(CNC(=O)CN2C(=O)CSc3ccc(S(=O)(=O)N4CCOCC4)cc32)c1	.	-7.1%	0.3%	-140.2*
COc1ccc(C(=O)Nc2ccc3ccccc3n2)c(OC)c1OC	0.7%[11.5 µM]	1.4%	2.82µM*	-9.9
CSc1ccccc1C(=O)Nc1ccccc1C(=O)NC(C)C	-32.8%	-1.9%	1.6%	-6.6
Cc1cc(CCCCCCCCc2cc(C)cc(=O)o2)oc(=O)c1	-1.1%	-2.9%[46.1 µM]	-3.4%	-13.5
C/C(=N\N1C(=O)c2ccccc2NC1c1ccco1)c1ccccc1O (stereo not drawn)	9.1%	3.6%	7.94µM*	-8.2
O=C1c2ccccc2-c2c1cccc2C(=O)N1CCN(C(=O)c2ccco2)CC1	15.8µM*	2.6%	-2.4%	-7.8
COc1ccc(-n2sc3ccc(F)cc3c2=O)cc1	.	-1.4%	10µM*	-22.7
Cc1csc(SCC(=O)N2CCN(S(=O)(=O)c3ccccc3)CC2)n1	31.6µM*	-0.5%	0.5%	0.4
C=C(CN(C)C)C(=O)c1cc(C)ccc1C	.	4.5%	16.5%	.
CN(C)c1ncnc2c1ncn2C1OC(CO)C(O)C1O (stereo not drawn)	-4.4%	-0.1%	-13.3%	-7.4
CCOc1cc(N2CCOCC2)c(OCC)cc1NC(=O)c1cc(S(=O)(=O)N2CCOCC2)ccc1C	.	8.9%[46.1 µM]	-2.8%	-82.4*
COc1cc(CN2CCNC(=O)C2CC(=O)N2CCCO2)cc(OC)c1 (stereo not drawn)	14.1µM*	6.9%	3.6%	-19.7
COc1cc2c(cc1OC)C(C)N(C(=O)c1c(-c3ccccc3)noc1C)CC2 (stereo not drawn)	0.5%	-2.7%	6.31µM*	0.6
CN(c1ccc(C(=O)NCc2ccc3c(c2)OCO3)cc1)S(=O)(=O)c1ccccc1	15.8µM*	3.8%	-13.5%	-0.6
COc1ccc(N2C(=O)[C@@H]3[C@H](C2=O)[C@H]2C=CC=NN2[C@@H]3C(=O)Nc2ccc(Cl)cc2)cc1	8.91µM*	0.3%	-11.7%	-5.3
COc1cccc(N2CC(C(=O)Nc3nnc(SCC(=O)Nc4ccc(NC(C)=O)cc4)s3)CC2=O)c1 (stereo not drawn)	.	3.7%	0.1%	-7.3
COc1ccc(Cl)cc1NC(=O)c1cccc(S(=O)(=O)Nc2c(C)n(C)n(-c3ccccc3)c2=O)c1	.	1.0%	1.8%	.
CC(=O)c1ccccc1NC(=O)COC(=O)C1=NN(c2ccccc2)C(=O)CC1	.	0.7%	1.1%	-4.6
SMILES	PKM2 act	TCR act	uPA generation	TSHR antag
Cc1ccc(C)c(NC(=O)CN(C)C(=O)CN2C(=O)C3CCCCC3C2=O)c1 (stereo not drawn)	.	0.5%	-6.1%	-2.8
CCCN1CCN(CCCNC(=O)c2cc3c(s2)-c2ccccc2OC3)CC1	.	-4.0%	-20.7%	-72.4*
O=C(COc1ccccc1F)Nc1nnc(C2CCCC2)s1	.	-2.7%	2.7%	-2.4
O=[N+]([O-])c1ccc(NN=Cc2cccc3ccccc23)cc1	.	7.5%	1.2%	.
CCCn1c2ccccc2c2nc3ccccc3nc21	12.2%	-3.5%	-1.3%	-8.7
CC(=O)Nc1ccc(S(=O)(=O)N2CCN=C2SCc2ccc(C)cc2)cc1	-1.5%	-1.2%	-9.2%	-8.3
O=C1C=CC(c2ccccc2)(c2ccccc2)CC1	.	0.1%	0.7%	.
O=C(NC1CCOc2ccccc21)c1ccccn1 (stereo not drawn)	-7.1%	1.4%	16.1%	-91.7*
COc1ccc(-c2nnc(NC(=O)c3ccc4c(c3)OCCO4)o2)cc1	.	1.1%	-5.3%	-94.9*
Cc1cc2c(cc1S(=O)(=O)N(C)Cc1ccccc1)n(C)c(=O)c(=O)n2C	9.6%	-7.0%	3.9%	-26.8
Cc1ccc(NC(=O)C2CCC(CNC(=O)[C@@H]3Cc4ccccc4CN3)CC2)c(C)c1 (stereo partly drawn)	.	-42.0%	4.2%	18.0
CC(C)C1N=C(c2ccc3c(c2)OCO3)CC(c2ccccc2O)N1 (stereo not drawn)	-6.2%	2.0%	10µM*	-10.6
O=C(Nc1ccc(C(F)(F)F)cc1Cl)c1ccc(Cn2cc(Br)cn2)o1	28.2µM*	6.5%	-3.9%	.
Cc1ccc(CSc2nc3ccsc3c(=O)n2Cc2ccccn2)cc1	3.0%	-0.7%[46.1 µM]	-6.6%	-1.6
CNS(=O)(=O)c1ccc2c3c(cccc13)C(=O)N2C	25.1%	-5.8%	-9.4%	-8.6
COC(C/C=C/C(=O)COCc1ccccc1)OC	-1.0%	-0.5%	7.08µM*	-0.6
CCN1CCN(Cc2ccc(NC(=O)Nc3ccccc3Cl)cc2)CC1	-2.4%	-7.9%[46.1 µM]	10µM*	-4.0
Cc1ccc(S(=O)(=O)N2CCN(C(=O)CSc3ccc(F)cc3)CC2)cc1	12.6µM*	-3.4%	-2.0%	-1.4
CCN(CC)CCn1c2ccccc2c2nc3ccccc3nc21	5.0%	0.8%	10µM*	-0.3
COc1ccc(CC(=O)OCC(=O)NCc2ccccc2Cl)cc1OC	0.3%	-0.2%	-9.2%	2.2
CN1CCN(CCCNC(=O)c2ccc3c(Cl)c4c(nc3c2)CCCC4)CC1	.	-5.2%	11.2µM*	-6.2
COc1cc(CN2CCNC(=O)C2CC(=O)N2CCCCO2)cc(OC)c1 (stereo not drawn)	8.4%	-6.1%	3.5%	14.9
Cc1cc(=O)[nH]c(SCc2cn3ccccc3n2)n1	14.1µM*	2.0%	2.7%	-2.0
C/C(=N\NC(=O)c1ccc(COc2ccccc2)cc1)c1ccncc1	-1.9%	-3.9%	7.9%	-0.9
CCS(=O)(=O)Nc1ccc(C2=NN(C(=O)c3ccco3)C(c3ccc(C)cc3)C2)cc1 (stereo not drawn)	7.94µM*	0.0%	.	45.3
O=C(N/N=C/c1cc([N+](=O)[O-])ccc1O)c1cccc2cc[nH]c12	0.3%	4.3%	4.47µM*	-10.3
NC1(C#Cc2ccc3c(=O)c4ccccc4sc3c2)CCCCC1	.	3.8%	3.2%	-14.0
Cc1nn(C)c(N)c1[N+](=O)[O-]	?	9.3%	5.6%	17.5
